# In the library only some 7.5% were active in any assay of this set; here they are far more common.
# HCMV inh: qHTS Assay for inhibitors of the human cytomegalovirus (HCMV). HFF cells, HCMV-luciferase reporter, 72 h; hits give low values. activity change, negative = inhibition, % at 57.5 µM. 410,000 compounds, 4.5% hits; in the data active = activity change below about -60%; inconclusive = no clear call, values can overlap the other calls; inactive = above about -39%
#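 Luciferase read-out from HCMV-luciferase-infected HFFs (MOI 1 PFU/cell) 72 h post infection at 37C; compounds added after 16 h cell attachment; activity normalized between buffer-only basal and Salinomycin (10uM) inhibitor controls.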
# VACV Venus inh: qHTS for Stage-Specific Inhibitors of Vaccinia Orthopoxvirus: Venus Reporter Primary qHTS; Vaccinia virus Venus reporter expression, fluorescence; Potency, µM (doses to about 36.5 µM), inactives show top-dose activity change, negative = inhibition, actives largely listed as inhibitors; 330,000 compounds, 0.46% hits; calls by dose curve; tested in A549 cells; also: potency is read from the fitted curve at half-maximal effect; nearly all actives have a fitted effect of over 30% in size
# Giardia FBPA inh: qHTS Assay for Inhibitors of Fructose-1,6-bisphosphate Aldolase from Giardia Lamblia | AID 2451, 2010 | 290,000 compounds, 0.71% hits | purified Giardia FBPA | A8B2U2 | Potency, µM (highest dose often 59.6 µM), without a hit: at the top dose activity, negative = inhibition, most hits filed as inhibitors; also: potency is read from the fitted curve at half-maximal effect; nearly all actives have a fitted effect of over 55% in size
# Target sequence (A8B2U2 whole entry, looked up): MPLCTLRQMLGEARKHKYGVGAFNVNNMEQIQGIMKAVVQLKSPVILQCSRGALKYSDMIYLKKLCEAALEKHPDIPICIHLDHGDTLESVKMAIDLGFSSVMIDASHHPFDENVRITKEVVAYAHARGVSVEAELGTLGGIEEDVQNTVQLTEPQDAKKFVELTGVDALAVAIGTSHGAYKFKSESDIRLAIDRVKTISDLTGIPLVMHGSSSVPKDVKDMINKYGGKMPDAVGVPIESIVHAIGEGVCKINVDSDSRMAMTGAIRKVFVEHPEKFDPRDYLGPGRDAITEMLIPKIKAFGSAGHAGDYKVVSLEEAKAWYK
#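 40 nM FBPA preincubated 10 min at RT with compound (up to 57.5 uM final), then substrate plus GAPDH/TPI/NAD/arsenate coupling and diaphorase/resazurin added. Fluorescence read after 20 min at RT, 525/598 nm.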
# HCV inh: qHTS Assay for Inhibitors of Hepatitis C Virus (HCV); Huh7.5.1 HCVcc-Cre infection, luciferase reporter, 44 h; Potency, µM (top dose mostly 41.8 µM), inactives show top-dose activity change, negative = inhibition, actives largely listed as inhibitors; 340,000 compounds, 3.4% hits; also: potency is read from the fitted curve at half-maximal effect
#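 Reporter virus HCVcc-Cre (~0.5 moi) infects cells exposed to compound; seeding density 1,000 cells/well with 4 h settling beforehand. Luminescence, 15 sec read, taken 44 h post-infection following a 15 min RT substrate incubation.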
# Vaccinia mCherry: qHTS for Stage-Specific Inhibitors of Vaccinia Orthopoxvirus: mCherry Reporter Primary qHTS. Potency, µM (top dose mostly 36.5 µM), for the others: at the highest dose activity change, negative = inhibition, hits mostly inhibitors. 310,000 compounds, 0.63% hits. Vaccinia virus mCherry reporter infection, fluorescence; calls by dose curve; tested in A549 cells; also: potency is read from the fitted curve at half-maximal effect; nearly all actives have a fitted effect of over 35% in size
# FMDV antiviral: High Throughput Screening for Foot and Mouth Disease Virus Antivirals. 410,000 compounds, 1.2% hits. FMDV antiviral cell-based qHTS. Potency, µM (doses to about 57.9 µM), for inactives: at the highest dose activity change, negative = inhibition, usual class: inhibitors; calls by dose curve; tested in HEK293T cells; also: read-out not given here; potency is read from the fitted curve at half-maximal effect; nearly all actives have a fitted effect of over 45% in size
# Starred values were filed as active, the others as inactive; i = inactive; ? = inconclusive; . = no result shown; [ ] = dose if it differs, or a comment. Unless noted, calls follow the shape of the dose curve; as a rule, active = well fitted curve in the direction sought with a large enough effect; inconclusive = small, poorly fitted or top-dose-only effect, or another doubt; inactive = no such curve, though single readings can be large; an effect the other way counts as inactive or inconclusive. % is scaled to controls: 0 for no effect and ±100 for the full control effect.
SMILES,HCMV inh,VACV Venus inh,Giardia FBPA inh,HCV inh,Vaccinia mCherry,FMDV antiviral
c1cc2c(cc1[C@H]1OC[C@@H]3[C@H]1CO[C@H]3c1ccc3c(c1)OCO3)OCO2,.,.,3.9%,.,.,.
CC(C)c1ccc2occ(CC(=O)N(Cc3ccc(F)cc3)C3CCS(=O)(=O)C3)c2c1 (stereo not given),-64.5*,-16.4%,.,.,-21.2%,-23.8%
Cc1nc2c(cc1C(=O)N/N=C/c1ccc(O)c(O)c1)c(=O)n(C)c(=O)n2C,-74.3*,10.6%,-24.7%,?,2.8%,-25.3%
COc1cccc(NC(=S)N(CCCN2CCC(C)CC2)Cc2cccs2)c1,26.2,-5.9%,2.3%,?,-15.6%,7.1%
CNC(=S)NNc1nc(-c2ccccc2)c2cc(Cl)ccc2n1,-72.3*,20.5%,.,-7.0%,?,-10.1%
COc1ccccc1NC(=O)Nc1nn(C)c2cccc(OC)c12,-4.5,-3.2%,-20.2%,13.6%,i,-0.3%
CC(C)CC(=O)NCCNC(=O)c1cc(OCC(F)(F)F)ccc1OCC(F)(F)F,34.7,-7.1%,4.4%,5.4%,.,-13.6%
O=C(C1CCCN(S(=O)(=O)c2cccc3nsnc23)C1)N1CCN(c2ccccc2F)CC1 (stereo not given),?,-8.9%,.,.,-11.0%,-9.5%
CCN(CC)S(=O)(=O)c1cccc(C(=O)Nc2nc3cc4c(cc3s2)OCCO4)c1,-98.3*,?,-0.7%,2.24µM*,?,12.6µM*
CC(C)c1ccc(N(C(=O)c2snc(C(N)=O)c2N)C(C(=O)NC2CCCC2)c2ccncc2)cc1 (stereo not given),-4.5,-15.9%,.,?,-30.0%,-3.2%
CCCCCCC#CC1C=CC(OC(=O)OCC)C(COC(=O)OCC)O1 (stereo not given),.,.,-4.6%[12.9 µM],.,.,.
COc1ccc(C)cc1-n1c(SCC(=O)NCc2ccco2)nc2c([nH]c3ccccc32)c1=O,?,-17.7%,.,.,-9.6%,-20.9%
CN(C)S(=O)(=O)c1cccc(C(=O)NCCc2ccccc2)c1,23.2,-18.0%,1.3%,-12.2%,.,?
COC(=O)c1nc(-c2ccc(C)cc2)[nH]c1C(C)(C)C,-35.0,-22.6%,.,.,-13.0%,-11.9%
COc1ccc(OC)c(Nc2nc(NCCC(C)C)nc(N)c2[N+](=O)[O-])c1,?,?,3.6%,?,-17.3%,?
CCc1ccc(NC(=S)NC2CC3CCCC(C2)N3Cc2ccccc2)cc1 (stereo not given),?,.,-3.2%,10µM*,.,-14.8%
Cc1sc2ncnc(NCC(c3ccccc3)N(C)C)c2c1C (stereo not given),-28.4,14.8%,-9.8%,?,-16.6%,?
Cc1ccc(C(=O)NC(=S)c2c(C)cc3ccccn23)cc1,19.6,-19.6%,.,.,-12.3%,28.3%
CCOC(=O)C1CCN(S(=O)(=O)c2ccc3c(c2)CC(C)N3C(=O)C2CCC2)CC1 (stereo not given),11.1,.,9.6%,?,.,?
COc1ccc(CN(Cc2cccn2C)S(=O)(=O)c2ccccc2)cc1,0.6,-6.8%,-10.5%,2.2%,-9.4%,15.5%
CN1CCN(c2ccc([N+](=O)[O-])cc2C(=O)c2ccc(Br)cc2)CC1,?,.,2.0%,-23.7%,.,-22.3%
Cc1nc2cc(NC(=O)c3ccc([N+](=O)[O-])s3)ccc2s1,-93.8*,-22.4%,.,?,?,10.6%
CCC1CN(Cc2cn[nH]c2-c2ccc(F)cc2)Cc2cc(OC)ccc2O1 (stereo not given),.,-16.0%,.,.,-13.5%,?
CN(C)CCCC1Sc2ccccc2Sc2ccccc21 (stereo not given),-7.8,-20.3%,.,15.8µM*,-6.5%,?
COc1ccc(Cl)cc1Nc1nc(-c2sc(NC(=O)CC(C)C)nc2C)cs1,-2.1,?,4.3%,11.2µM*,?,-29.4%
SMILES,HCMV inh,VACV Venus inh,Giardia FBPA inh,HCV inh,Vaccinia mCherry,FMDV antiviral
O/C=c1\ccc2cccc3nc(C(F)(F)F)nc1c23,-25.9,9.6%,?,?,-8.3%,12.6µM*
COc1ccc(S(=O)(=O)Nc2cc(SCC(=O)O)c(O)c3ccccc23)cc1,?,.,7.94µM*,?,.,-48.8%
O=C(NCCCc1ccccc1)[C@@H]1Cc2ccccc2CN1,26.7,-7.9%,-10.8%,6.7%,-13.1%,15.1%
Cc1ccc(NS(=O)(=O)c2ccc3c(c2)oc(=O)n3C)cc1,-63.3*,-22.7%,7.6%,-6.6%,i,8.7%
CCC(C)NC(=O)c1c(F)c(F)c(F)c(F)c1F (stereo not given),-67.7*,?,4.1%,13.2%,.,-16.5%
Cc1ccc(NS(=O)(=O)c2cc3c4c(cccc4c2)C(=O)NC3=O)cc1C,-18.9,10µM*,3.7%,?,12.6µM*,0.0%
CCc1ccc(NC(=O)CSc2ccc(-c3sc(C)nc3C)nn2)cc1,-38.6,.,.,11.2µM*,.,-21.3%
O=C(CSc1nc(C2CC2)nc2ccccc12)Nc1ccccc1,-35.7,-21.5%,5.1%,?,-6.6%,-20.5%
Cc1ccc(S(=O)(=O)/C(C#N)=C/c2ccccc2OCc2ccccc2)cc1,-68.9*,-19.3%,-7.0%,21.1%,-12.6%,11.7%
CC1(C)CC(=O)C(C(c2ccc(F)cc2)C2C(=O)CC(C)(C)CC2=O)C(=O)C1,-26.9,-8.8%,-0.4%,-3.1%,-13.2%,-8.6%
CC(=O)c1ccc(NS(=O)(=O)c2cc(-c3cc(C)no3)ccc2C)cc1,-2.0,-19.5%,.,.,-27.6%,65.9%
Cc1nc(CC(=O)Nc2nc(-c3ccccc3)cs2)cs1,-73.3*,-8.2%,-14.8%,?,i,-2.2%
NC(=O)CSc1nc2cc(Cl)ccc2c(=O)n1C1CCCCC1,-14.5,-28.6%,11.4%,11.2µM*,-23.9%,-19.7%
CCOc1ccc(N(CC(=O)Nc2cccc(F)c2)S(=O)(=O)c2c(C)noc2C)cc1,-14.6,-25.0%,-1.2%,-16.6%,6.1%,-10.6%
COc1ccc(-c2csc(NC(=O)c3ccc(OCC(=O)N4CCOCC4)c(OC)c3)n2)cc1OC,-82.5*,?,1.2%,?,?,14.1µM*
COc1ccc(N2CCN(CCCNC(=O)C(=O)c3c(C)[nH]c4ccccc34)CC2)cc1,0.0,-13.0%,.,?,-11.5%,-10.8%
Cc1ccc2c(c1)N(C(=O)N1CCC(C(=O)NCc3ccco3)CC1)CC(C)O2 (stereo not given),-0.9,-7.9%,.,.,-10.8%,-17.5%
NNC(=O)c1cc(-c2ccc(N)cc2)nc2ccc(Br)cc12,16.0,.,2.6%,-0.2%,.,4.3%
CCOC(=O)c1c(NC(=O)c2c(-c3ccccc3)noc2C)sc(C)c1-c1ccccc1,-102.2*,-2.1%,-2.5%,7.08µM*,.,?
CC(OC(=O)c1cc(=O)[nH]c2ccccc12)C(=O)NC1CCCCC1C (stereo not given),-30.9,-12.9%,.,20.6%,i,-8.2%
O=C1C2CCCCN2C(=O)N1CCCCN1CCN(c2ccc([N+](=O)[O-])cc2)CC1 (stereo not given),-22.3,-0.6%,-4.0%,?,.,20µM*
COc1ccc(-c2csc(NC(=O)CSc3nnc(Nc4ccccc4C)s3)n2)cc1,-70.2*,-21.5%,-1.4%,-24.2%,?,17.3%
